For test [1], the target named is Tyrosine-protein kinase SYK (Homo sapiens) (UniProt P43405). Conditions: at 10 µM.
In test [2] the target is T1, Mitogen-activated protein kinase kinase kinase 7 (Homo sapiens) (UniProt O43318).
T1 sequence (whole entry): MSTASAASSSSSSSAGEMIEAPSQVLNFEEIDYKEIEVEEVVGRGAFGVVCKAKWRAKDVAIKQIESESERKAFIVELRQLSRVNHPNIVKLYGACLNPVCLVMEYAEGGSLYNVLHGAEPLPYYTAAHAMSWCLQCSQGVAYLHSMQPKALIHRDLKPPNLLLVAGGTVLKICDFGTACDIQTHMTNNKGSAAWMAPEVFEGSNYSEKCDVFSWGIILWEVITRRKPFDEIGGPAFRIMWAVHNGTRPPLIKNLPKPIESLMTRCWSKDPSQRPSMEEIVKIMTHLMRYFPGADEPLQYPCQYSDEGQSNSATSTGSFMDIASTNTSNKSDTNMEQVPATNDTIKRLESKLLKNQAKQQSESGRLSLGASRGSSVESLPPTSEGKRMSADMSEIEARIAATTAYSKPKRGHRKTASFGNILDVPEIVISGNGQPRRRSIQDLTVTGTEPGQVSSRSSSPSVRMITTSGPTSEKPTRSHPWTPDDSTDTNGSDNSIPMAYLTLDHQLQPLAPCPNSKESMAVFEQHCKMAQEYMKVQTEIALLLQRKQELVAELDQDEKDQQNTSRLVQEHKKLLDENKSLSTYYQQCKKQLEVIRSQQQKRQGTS
To be noted: at 1 µM.

The target of test [3] is T1, Mitogen-activated protein kinase kinase kinase 7 (Homo sapiens). Conditions: at 10 µM.
For test [4], the target named is T2, Serine/threonine-protein kinase TAO1 (Homo sapiens) (UniProt Q7L7X3).
T2 sequence (whole entry): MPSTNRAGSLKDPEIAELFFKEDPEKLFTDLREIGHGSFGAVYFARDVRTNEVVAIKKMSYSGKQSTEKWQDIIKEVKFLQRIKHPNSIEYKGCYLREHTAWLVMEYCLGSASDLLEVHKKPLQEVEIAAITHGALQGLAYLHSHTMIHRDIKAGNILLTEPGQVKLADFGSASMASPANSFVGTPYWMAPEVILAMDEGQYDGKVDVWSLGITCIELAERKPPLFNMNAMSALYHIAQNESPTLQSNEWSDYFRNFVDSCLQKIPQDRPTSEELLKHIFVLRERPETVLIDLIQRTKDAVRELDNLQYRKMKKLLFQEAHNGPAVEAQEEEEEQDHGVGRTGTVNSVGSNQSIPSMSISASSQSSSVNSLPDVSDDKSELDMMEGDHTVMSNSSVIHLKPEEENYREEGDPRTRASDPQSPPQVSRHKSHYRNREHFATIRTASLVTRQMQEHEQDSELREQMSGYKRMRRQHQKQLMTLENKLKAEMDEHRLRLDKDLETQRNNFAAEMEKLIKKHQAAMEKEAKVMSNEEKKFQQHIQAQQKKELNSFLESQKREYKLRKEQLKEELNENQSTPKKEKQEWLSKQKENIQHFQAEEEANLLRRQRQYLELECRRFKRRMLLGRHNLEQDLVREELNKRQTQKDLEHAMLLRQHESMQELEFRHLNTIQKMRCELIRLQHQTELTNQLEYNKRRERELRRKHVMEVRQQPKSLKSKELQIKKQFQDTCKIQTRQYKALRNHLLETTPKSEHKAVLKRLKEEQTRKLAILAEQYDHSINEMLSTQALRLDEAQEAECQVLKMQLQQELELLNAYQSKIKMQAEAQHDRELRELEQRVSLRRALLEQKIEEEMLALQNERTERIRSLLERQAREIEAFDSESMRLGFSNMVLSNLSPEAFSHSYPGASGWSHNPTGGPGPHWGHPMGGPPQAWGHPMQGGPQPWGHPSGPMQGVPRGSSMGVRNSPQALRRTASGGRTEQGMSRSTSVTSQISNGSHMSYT
Conditions: at 1 µM.

Test [5] deals with T2, Serine/threonine-protein kinase TAO1 (Homo sapiens). To be noted: at 10 µM.
Test [6] deals with T3, Serine/threonine-protein kinase TAO2 (Homo sapiens) (UniProt Q9UL54).
T3 sequence (whole entry): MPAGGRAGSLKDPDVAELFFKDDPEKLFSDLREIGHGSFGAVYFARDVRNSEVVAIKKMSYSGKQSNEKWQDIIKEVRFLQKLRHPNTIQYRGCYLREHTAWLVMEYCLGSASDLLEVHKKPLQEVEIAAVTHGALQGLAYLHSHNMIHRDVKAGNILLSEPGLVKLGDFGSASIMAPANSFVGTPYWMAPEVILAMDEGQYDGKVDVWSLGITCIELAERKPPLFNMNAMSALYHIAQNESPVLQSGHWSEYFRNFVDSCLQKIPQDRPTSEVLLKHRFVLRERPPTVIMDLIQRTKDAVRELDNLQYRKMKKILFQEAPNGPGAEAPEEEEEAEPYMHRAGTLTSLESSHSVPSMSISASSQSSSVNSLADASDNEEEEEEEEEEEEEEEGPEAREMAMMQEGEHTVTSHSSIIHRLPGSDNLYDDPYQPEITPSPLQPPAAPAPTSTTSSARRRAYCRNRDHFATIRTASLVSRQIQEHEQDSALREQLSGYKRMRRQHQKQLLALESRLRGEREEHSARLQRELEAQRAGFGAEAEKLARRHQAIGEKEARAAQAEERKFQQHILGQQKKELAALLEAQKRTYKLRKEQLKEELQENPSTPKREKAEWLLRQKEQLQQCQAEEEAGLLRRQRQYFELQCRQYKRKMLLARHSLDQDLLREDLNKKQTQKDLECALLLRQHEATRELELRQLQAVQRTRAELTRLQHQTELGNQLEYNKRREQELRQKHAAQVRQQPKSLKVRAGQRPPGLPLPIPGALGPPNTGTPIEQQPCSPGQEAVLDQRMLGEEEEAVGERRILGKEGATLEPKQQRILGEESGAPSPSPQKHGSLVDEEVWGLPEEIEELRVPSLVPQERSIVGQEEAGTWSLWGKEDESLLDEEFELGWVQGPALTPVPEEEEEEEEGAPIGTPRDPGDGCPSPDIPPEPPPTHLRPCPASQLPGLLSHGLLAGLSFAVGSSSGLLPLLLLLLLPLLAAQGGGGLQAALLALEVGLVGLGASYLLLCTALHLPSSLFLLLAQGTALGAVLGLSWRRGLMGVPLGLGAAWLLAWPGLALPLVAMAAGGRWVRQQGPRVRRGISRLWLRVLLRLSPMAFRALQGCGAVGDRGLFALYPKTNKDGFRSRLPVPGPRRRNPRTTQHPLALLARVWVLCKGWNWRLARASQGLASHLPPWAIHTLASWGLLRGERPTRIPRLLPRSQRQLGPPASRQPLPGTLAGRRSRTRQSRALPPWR
To be noted: at 1 µM.

Test [7] concerns the target T3, Serine/threonine-protein kinase TAO2 (Homo sapiens). Conditions: at 10 µM.
Test [8] concerns the target T4, Serine/threonine-protein kinase TAO3 (Homo sapiens) (UniProt Q9H2K8).
T4 sequence (whole entry): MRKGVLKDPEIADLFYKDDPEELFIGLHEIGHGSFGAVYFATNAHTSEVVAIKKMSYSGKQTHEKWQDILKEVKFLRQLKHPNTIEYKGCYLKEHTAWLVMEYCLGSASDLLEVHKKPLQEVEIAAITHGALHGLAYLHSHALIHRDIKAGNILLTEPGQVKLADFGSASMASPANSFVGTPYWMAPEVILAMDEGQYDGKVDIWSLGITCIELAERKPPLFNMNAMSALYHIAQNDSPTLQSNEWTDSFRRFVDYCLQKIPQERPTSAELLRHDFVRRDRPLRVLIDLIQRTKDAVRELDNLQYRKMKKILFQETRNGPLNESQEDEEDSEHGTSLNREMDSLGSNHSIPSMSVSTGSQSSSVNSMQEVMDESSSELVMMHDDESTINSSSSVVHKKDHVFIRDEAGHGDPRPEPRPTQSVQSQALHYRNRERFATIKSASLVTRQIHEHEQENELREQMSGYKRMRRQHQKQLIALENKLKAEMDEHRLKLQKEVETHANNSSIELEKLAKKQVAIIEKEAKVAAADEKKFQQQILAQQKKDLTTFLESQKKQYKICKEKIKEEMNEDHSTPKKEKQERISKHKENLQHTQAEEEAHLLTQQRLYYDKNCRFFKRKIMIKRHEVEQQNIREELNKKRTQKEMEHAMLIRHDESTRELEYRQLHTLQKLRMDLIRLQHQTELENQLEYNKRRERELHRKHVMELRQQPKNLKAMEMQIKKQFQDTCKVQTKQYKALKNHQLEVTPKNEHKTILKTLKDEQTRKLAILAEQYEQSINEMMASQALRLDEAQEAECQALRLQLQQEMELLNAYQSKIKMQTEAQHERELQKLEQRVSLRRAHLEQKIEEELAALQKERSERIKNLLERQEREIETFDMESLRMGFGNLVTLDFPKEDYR
Conditions: at 1 µM.

The target of test [9] is T4, Serine/threonine-protein kinase TAO3 (Homo sapiens). To be noted: at 10 µM.
Test [10] addresses T5, Serine/threonine-protein kinase TBK1 (Homo sapiens) (UniProt Q9UHD2).
T5 sequence (whole entry): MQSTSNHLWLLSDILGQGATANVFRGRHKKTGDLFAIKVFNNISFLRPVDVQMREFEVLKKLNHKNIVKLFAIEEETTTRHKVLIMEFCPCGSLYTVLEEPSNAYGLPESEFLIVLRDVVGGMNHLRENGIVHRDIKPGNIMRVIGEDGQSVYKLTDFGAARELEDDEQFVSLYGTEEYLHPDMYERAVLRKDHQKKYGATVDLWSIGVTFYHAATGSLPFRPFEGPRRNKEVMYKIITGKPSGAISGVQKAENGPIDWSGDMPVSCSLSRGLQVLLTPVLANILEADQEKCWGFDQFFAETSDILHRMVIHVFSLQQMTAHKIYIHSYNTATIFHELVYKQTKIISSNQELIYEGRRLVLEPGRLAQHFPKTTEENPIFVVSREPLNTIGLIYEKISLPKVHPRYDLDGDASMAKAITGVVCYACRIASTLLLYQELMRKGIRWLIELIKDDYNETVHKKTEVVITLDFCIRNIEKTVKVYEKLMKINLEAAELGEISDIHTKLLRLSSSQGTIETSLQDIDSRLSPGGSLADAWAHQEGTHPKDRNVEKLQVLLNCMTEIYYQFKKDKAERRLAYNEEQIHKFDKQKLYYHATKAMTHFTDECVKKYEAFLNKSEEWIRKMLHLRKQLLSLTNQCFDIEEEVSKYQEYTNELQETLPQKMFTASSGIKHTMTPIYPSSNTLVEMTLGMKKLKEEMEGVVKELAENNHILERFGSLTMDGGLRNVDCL
To be noted: at 1 µM.

The structures appear in SMILES notation.

`CC(C)n1cnc2c(NCc3ccccc3)nc(NCCCO)nc21`: the residual activity in [1] was 105%; in test [2], 96%; in test [3] it was 92%; in test [4] it was 87%; in test [5], 81%; in [6], 100%. Further, the residual activity in test [7] came out at 101%; in [8], 97%; in test [9] it was 88%; in [10], 79%.
